From PubChem BioAssay (EPA / NIEHS)
Results filed as inconclusive are left out. Calls of active or inactive are those of the source. How the source made its calls: active means hit-call score of the fitted dose curve at least 0.9, where 1 is the maximum; inconclusive means response in the unintended direction; inactive means score below 0.9.

Target: Cellular tumor antigen p53 (Homo sapiens) (UniProt P04637)
Assay: TOX21_p53_BLA_p3_ratio: Tox21 HCT-116 p53 Agonism Beta-lactamase Assay, Ratio, Phase 3 (AID 2283596)
In short: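 HCT116 p53-bla cells (4000/well) given compound in DMSO (217-fold dilution) after 5 h, incubated 16 h at 37C. CCF4-AM substrate 2 h at room temperature; 460/530 nm emission ratio, gain fitted against DMSO.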

Cellular tumor antigen p53 (Homo sapiens), sequence (P04637 whole entry, looked up): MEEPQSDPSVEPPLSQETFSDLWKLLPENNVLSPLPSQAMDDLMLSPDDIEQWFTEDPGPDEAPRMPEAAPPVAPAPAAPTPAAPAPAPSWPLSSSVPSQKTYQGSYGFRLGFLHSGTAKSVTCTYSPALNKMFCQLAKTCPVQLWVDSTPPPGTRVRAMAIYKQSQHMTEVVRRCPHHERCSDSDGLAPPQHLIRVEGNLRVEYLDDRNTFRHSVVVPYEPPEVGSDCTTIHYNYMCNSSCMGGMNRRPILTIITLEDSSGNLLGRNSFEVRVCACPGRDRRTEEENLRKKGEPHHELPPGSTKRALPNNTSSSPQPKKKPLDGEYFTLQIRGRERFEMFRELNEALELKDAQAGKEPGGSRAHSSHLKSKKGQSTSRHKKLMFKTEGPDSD

SMILES	outcome
COc1cc2c(cc1OC)C(C(C(=O)N(CCc1ccc(OC)c(OC)c1OC)CCc1ccc(OC)c(OC)c1OC)c1ccccc1)=NCC2 (stereo not drawn)	inactive
C[C@](N)(Cc1ccc(O)cc1)C(=O)O	inactive
NCc1ccc(S(N)(=O)=O)cc1	inactive
CC(C)(O)CCC(C)(C)O	inactive
NC(=O)C1(N2CCCCC2)CCN(CCCC(=O)c2ccc(F)cc2)CC1	inactive
CCCOC(C)=O	inactive
CN(C)C(=O)Oc1ccc[n+](C)c1	inactive
CC(=O)OCC(C)C	inactive
C=C(C)C(=O)OCCCCCCCC(C)C	inactive
O=C(O)CC/C=C\CC[C@@H]1[C@@H](N2CCCCC2)[C@@H](O)C[C@@H]1OCc1ccc(-c2ccccc2)cc1	inactive
Cc1ccc(N)nc1	inactive
Cc1ccc(Cl)cc1Cl	inactive
CNS(=O)(=O)Cc1ccc2[nH]cc(CCN(C)C)c2c1	inactive
CC[C@@H](N)CO	inactive
COC(=O)NN	inactive
O=C(/C=C/c1ccc(O)c(O)c1)O[C@@H](C(=O)O)[C@@H](OC(=O)/C=C/c1ccc(O)c(O)c1)C(=O)O	inactive

System: not listed separately
Assay: TOX21_p53_BLA_p4_viability: Viability Assessment in the Tox21 HCT-116 p53 Agonism Beta-lactamase Assay, Phase 4 (AID 2283597);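 further: hits lower the luminescence signal meaning cytotoxicity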
In short: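 Luminescent ATP readout (CellTiter-Glo, 30 min, room temperature) in the same wells as the p53 bla ratio. HCT116 cells were treated for 16 h at 37C with DMSO-dissolved compounds.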

SMILES	outcome
COc1cc2c(cc1OC)C(C(C(=O)N(CCc1ccc(OC)c(OC)c1OC)CCc1ccc(OC)c(OC)c1OC)c1ccccc1)=NCC2 (stereo not drawn)	inactive
C[C@](N)(Cc1ccc(O)cc1)C(=O)O	inactive
NCc1ccc(S(N)(=O)=O)cc1	inactive
CC(C)(O)CCC(C)(C)O	inactive
NC(=O)C1(N2CCCCC2)CCN(CCCC(=O)c2ccc(F)cc2)CC1	inactive
CCCOC(C)=O	inactive
CN(C)C(=O)Oc1ccc[n+](C)c1	inactive
C=C(C)C(=O)OCCCCCCCC(C)C	inactive
Cc1ccc(N)nc1	inactive
CNS(=O)(=O)Cc1ccc2[nH]cc(CCN(C)C)c2c1	inactive
CC[C@@H](N)CO	inactive
COC(=O)NN	inactive
O=C(/C=C/c1ccc(O)c(O)c1)O[C@@H](C(=O)O)[C@@H](OC(=O)/C=C/c1ccc(O)c(O)c1)C(=O)O	inactive

Target: Cellular tumor antigen p53 (Homo sapiens) (UniProt P04637)
Assay: TOX21_p53_BLA_p5_ratio: Tox21 HCT-116 p53 Agonism Beta-lactamase Assay, Ratio, Phase 5 (AID 2283599)
In short: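 HCT-116 p53-bla cells (4000/well) plated 5 h, dosed with compound (217-fold DMSO dilution) for 16 h at 37 C; CCF4-AM substrate 2 h at room temperature. Activity is the 460/530 nm emission ratio (405 nm excitation), fitted in gain-of-signal direction versus DMSO.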

SMILES	outcome
COc1cc2c(cc1OC)C(C(C(=O)N(CCc1ccc(OC)c(OC)c1OC)CCc1ccc(OC)c(OC)c1OC)c1ccccc1)=NCC2 (stereo not drawn)	inactive
C[C@](N)(Cc1ccc(O)cc1)C(=O)O	inactive
NCc1ccc(S(N)(=O)=O)cc1	inactive
CC(C)(O)CCC(C)(C)O	inactive
NC(=O)C1(N2CCCCC2)CCN(CCCC(=O)c2ccc(F)cc2)CC1	inactive
CCCOC(C)=O	inactive
CN(C)C(=O)Oc1ccc[n+](C)c1	inactive
C=C(C)C(=O)OCCCCCCCC(C)C	inactive
Cc1ccc(N)nc1	inactive
CNS(=O)(=O)Cc1ccc2[nH]cc(CCN(C)C)c2c1	inactive
CC[C@@H](N)CO	inactive
COC(=O)NN	inactive
O=C(/C=C/c1ccc(O)c(O)c1)O[C@@H](C(=O)O)[C@@H](OC(=O)/C=C/c1ccc(O)c(O)c1)C(=O)O	inactive

System: not listed separately
Assay: TOX21_p53_BLA_p5_viability: Viability Assessment in the Tox21 HCT-116 p53 Agonism Beta-lactamase Assay, Phase 5 (AID 2283600)
In short: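 Seeded cells (4000/well) settle 5 h before compound addition. Plates then incubate 16 h at 37C, receive FRET substrate for 2 h, and finally CellTiter-Glo, with luminescence measured after a 30 min room-temperature incubation.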

SMILES	outcome
COc1cc2c(cc1OC)C(C(C(=O)N(CCc1ccc(OC)c(OC)c1OC)CCc1ccc(OC)c(OC)c1OC)c1ccccc1)=NCC2 (stereo not drawn)	inactive
C[C@](N)(Cc1ccc(O)cc1)C(=O)O	inactive
NCc1ccc(S(N)(=O)=O)cc1	inactive
CC(C)(O)CCC(C)(C)O	inactive
CCCOC(C)=O	inactive
CN(C)C(=O)Oc1ccc[n+](C)c1	inactive
C=CCCCC	inactive
CCN(CC)CCOC(=O)C(c1ccccc1)C1CCCCC1 (stereo not drawn)	inactive
C=C(C)C(=O)OCCCCCCCC(C)C	inactive
Cc1ccc(N)nc1	inactive
C[C@@H](O)[C@H]1C(=O)N2C(C(=O)O)=C([C@H]3CCCO3)S[C@H]12	inactive
FC(F)(F)C(Cl)(Cl)Cl	inactive
OCC(O)COc1ccc(Cl)cc1 (stereo not drawn)	inactive
CNS(=O)(=O)Cc1ccc2[nH]cc(CCN(C)C)c2c1	inactive
CC(C)(CCC(=O)O)C(=O)O	inactive
CCCN(CCC)C(=O)C(CCC(=O)O)NC(=O)c1ccccc1 (stereo not drawn)	inactive
COC(=O)NN	inactive
O=C(/C=C/c1ccc(O)c(O)c1)O[C@@H](C(=O)O)[C@@H](OC(=O)/C=C/c1ccc(O)c(O)c1)C(=O)O	inactive

Target: Cellular tumor antigen p53 (Homo sapiens) (UniProt P04637)
Assay: TOX21_p53_BLA_p4_ratio: Tox21 HCT-116 p53 Agonism Beta-lactamase Assay, Ratio, Phase 4 (AID 2283601)
In short: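 HCT-116 p53 beta-lactamase reporter cells (4000/well) preincubated 5 h, then compound (217-fold dilution of DMSO stock) for 16 h at 37C. CCF4-AM substrate added 2 h at room temperature; 460/530 nm emission ratio fitted upward versus DMSO.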

SMILES	outcome
CCCC(C)CO (stereo not drawn)	inactive
CCOC(=O)C(Br)c1ccccc1 (stereo not drawn)	inactive
COc1cc2c(cc1OC)C(C(C(=O)N(CCc1ccc(OC)c(OC)c1OC)CCc1ccc(OC)c(OC)c1OC)c1ccccc1)=NCC2 (stereo not drawn)	inactive
CO/N=C(\C(=O)N[C@@H]1C(=O)N2C(C(=O)O)=C(C[N+]3(C)CCCC3)CS[C@H]12)c1csc(N)n1	inactive
CC1(c2ccccc2)OC(C(=O)O)=CC1=O (stereo not drawn)	inactive
CCN1CCN(C(=O)N[C@@H](C(=O)N[C@@H]2C(=O)N3C(C(=O)O)=C(CSc4nnnn4C)CS[C@H]23)c2ccc(O)cc2)C(=O)C1=O	inactive
C1CCCNCCC1	inactive
CC(=O)CCC=C(C)CC/C=C(\C)CC/C=C(\C)CCC=C(C)C	inactive
CN(C)C(=O)Oc1ccc[n+](C)c1	inactive
C=CCCCC	inactive
CCN(CC)CCOC(=O)C(c1ccccc1)C1CCCCC1 (stereo not drawn)	inactive
COc1ccc2c(c1)C(=O)N(CCc1ccc(S(=O)(=O)NC(=O)NC3CCCCC3)cc1)C(=O)C2(C)C	inactive
CCOc1ccccc1N	inactive
CCCCCCCCCCCCCCCC/C=C/C1CC(=O)OC1=O (stereo not drawn)	inactive
Cc1ccc(N)nc1	inactive
c1cnc2cc3c(cc2n1)C1CNCC3C1	inactive
C[C@@H](O)[C@H]1C(=O)N2C(C(=O)O)=C([C@H]3CCCO3)S[C@H]12	inactive
FC(F)(F)C(Cl)(Cl)Cl	inactive
OCC(O)COc1ccc(Cl)cc1 (stereo not drawn)	inactive
CN1CC[C@H](c2c(O)cc(O)c3c(=O)cc(-c4ccccc4Cl)oc23)[C@H](O)C1	inactive
CC(C)(CCC(=O)O)C(=O)O	inactive
CCCN(CCC)C(=O)C(CCC(=O)O)NC(=O)c1ccccc1 (stereo not drawn)	inactive
O=C(/C=C/c1ccc(O)c(O)c1)O[C@@H](C(=O)O)[C@@H](OC(=O)/C=C/c1ccc(O)c(O)c1)C(=O)O	inactive
